These results are taken from PubChem BioAssay (NCATS).

Records with an inconclusive call do not appear. Unmarked numbers belong to inactive results. Calls come from the whole dose curve; as a rule, active = well fitted curve in either direction with a large enough effect (not every such curve was filed as active); inconclusive = small, poorly fitted or top-dose-only effect, or another doubt; inactive = flat fitted curve, though single readings scatter.
% is set by controls: 0 for no effect and ±100 for the full control effect.

The nature of the assay: Stat Signaling Pathway (AID 446).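 Note: ME-180 cervical cancer cells given 40 pM IL-6 alongside compound; SIE-controlled beta-lactamase reporter measured as 460/530 nm FRET emission ratio.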 As to conditions: ME-180 (cervical carcinoma) SIE beta-lactamase reporter, IL-6 stimulated, 5 h; at 17.2 µM (top of the series) unless noted. Put shortly: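 Overnight-plated ME-180 cells bearing a STAT Inducible Element beta-lactamase reporter; 5 h co-exposure to compound and 40 pM IL-6; values normalized to 300 pM IL-6 and 125 nM JAK inhibitor controls.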
For the compound `CS(=O)(=O)CCC(C(=O)n1nnc2ccccc21)N1C(=O)c2ccccc2C1=O` (configuration not stated), the activity, negative = inhibition is -20.7%. For `CCOc1nc(-c2ccncc2)nc2ccccc12` the value was -6.2%; for `Cc1ccc(C2C(C(=O)c3cc4ccccc4o3)=C(O)C(=O)N2CCN(C)C)o1` (configuration not stated), -0.311%; for `Cn1c(=O)c2c(nc(NCc3ccco3)n2Cc2ccccc2Cl)n(C)c1=O`, -14.8%. For `N#C/C(C(=O)NCc1ccco1)=C1/SC(Cc2ccc(F)cc2)C(=O)N1c1ccccc1` (configuration not stated) the value was -22.9%; for `CCOc1ccc2c(c1)n([O-])c1c([n+]2=O)CCCC1`, 1.7%; for `COc1cc(C2C(C(=O)c3cccs3)=C(O)C(=O)N2c2cc(C)on2)ccc1O` (configuration not stated), -6.54%.

In the case of `CN1CCN(CCCCOc2ccc(F)cc2)CC1`, the activity, negative = inhibition was -0.445%. For `CCOC(=O)CSC1=C(C#N)C(c2ccc3c(c2)OCO3)CC(=O)N1` (configuration not stated) the value was 3.81%; for `CCn1c(SCC(=O)O)nc2sc3c(c2c1=O)CCC3`, -5.86%; for `Cc1cc(=O)oc(C)c1C(=O)NCCNC(=O)c1c(C)cc(=O)oc1C`, 6.54%.

Turning to `CCCOc1cccc(-c2nnc(N)s2)c1`, the activity, negative = inhibition was -2.76%. Under `c1ccc(C2=Nn3c(nnc3-c3ccccn3)SC2)cc1` stands 5.46%; under `COc1cc(-c2nn3c(-c4ccco4)nnc3s2)cc(OC)c1OC`, -1.97%.

`Cn1ncc(N=Cc2ccccc2O)c1C(=O)Nc1ccccc1`: the activity, negative = inhibition is 0.0885%. For `O=C1CC(c2ccccc2)n2nc(N3C(=O)c4ccccc4C3=O)nc2N1` (configuration not stated) the value was -7.82%. Under `CC(C)OC(=O)CCNc1n[nH]c(=O)[nH]c1=O` stands 0.163%; under `COCCNc1nc2c(c(=O)n(C)c(=O)n2C)n1Cc1cccc(C(F)(F)F)c1`, 226%; under `CN1C(=S)SC(N(O)C(=O)Nc2ccccc2)C1(C)C` (configuration not stated), 2.19%. Turning to `Cc1cc(C)n(C(=O)CNC(=O)C2COc3ccccc3O2)n1` (configuration not stated), the activity, negative = inhibition is 24.9%. Under `CCOc1ccc(-n2c3nc4ccccc4nc3c3c(=O)n(Cc4ccco4)cnc32)cc1` stands -2.34%. On to `CCNC(=O)Nn1c(C)nnc1C`, for which the activity, negative = inhibition was 6.6%.
